# Experimental data taken from PubChem BioAssay (Tox21).
# “And” between values parts separate entries of the source, which are not always exact repeats. Equal values may be shown once. Records with an inconclusive call do not appear. Entries that show only a call come without a potency. More than one record can exist for a structure, and the calls need not agree. The source made the active and inactive calls. Unless noted, the call rests on the fitted dose curve; in most records, active means well fitted curve in the direction sought with a large enough effect in the repeat runs; inconclusive means weak or mixed curves; inactive means no such curve, though single readings can be large; an effect the other way counts as inactive or inconclusive.
# Key:
# [1] = Caspase-3/7 induction in HepG2 cells by small molecules, qHTS assay (AID 1346978); further: nearly all actives have a fitted effect of over 15% in size; further: potency means the concentration at half of the fitted maximal effect
# In short: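 Wild-type HepG2 cells (2,000/well) were settled 5 h at 37 C, 5% CO2, then exposed to compounds in DMSO for 17 h. Caspase-3/7 activity was read by luminescence 30 min after adding Caspase-Glo 3/7 reagent at room temperature.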
# [2] = Caspase-3/7 induction in CHO-K1 cells by small molecules, qHTS cell viability counter screen (AID 1346979); further: nearly all actives have a fitted effect of over 35% in size; further: potency means the concentration at half of the fitted maximal effect
# In short: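 Following a 5hr settling period, CHO-K1 cells at 1,500 per well received DMSO-dissolved compounds. Cell viability was quantified 16hr later by CellTiter-Fluor fluorescence, measured after 1hr with reagent at 37C.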
# [3] = Caspase-3/7 induction in HepG2 cells by small molecules, qHTS cell viability counter screen (AID 1346981); further: nearly all actives have a fitted effect of over 30% in size; further: potency means the concentration at half of the fitted maximal effect
# In short: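 Wild-type HepG2 cells, 2,000/well, settled 5 hr at 37 C, 5% CO2 before compound addition. Viability read by CellTiter-Fluor fluorescence, reagent added after 16 hr compound exposure, then 1 hr at 37C, in the same wells as the caspase read.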
# [4] = biological target: Nuclear receptor subfamily 1 group I member 2 (Homo sapiens) (UniProt O75469); experiment: Human pregnane X receptor (PXR) small molecule agonists, qHTS assay (AID 1346982); further: nearly all actives have a fitted effect of over 35% in size; further: potency means the concentration at half of the fitted maximal effect
# In short: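 PXR-Luc HepG2 reporter cells (CYP3A4-driven luciferase) in 5% charcoal-stripped FBS medium, plated 5 h before compound addition, then treated 24 h at 37C. Luciferase read by ONE-Glo luminescence after 30 min at room temperature.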
# [5] = biological target: Acetylcholinesterase (Homo sapiens) (UniProt P22303); experiment: Acetylcholinesterase (AChE) small molecule antagonists: colormetric cell-based qHTS assay (AID 1347395; calls by dose curve; further: nearly all actives have a fitted effect of over 30% in size; further: potency means the concentration at half of the fitted maximal effect)
# In short: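 After overnight attachment at 37 C, SH-SY5Y cells get 30 min compound exposure; detection cocktail (acetylthiocholine, DTNB) then incubates 90 min at 37 C, and absorbance reflects AChE-generated thiocholine.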
# [6] = biological target: Acetylcholinesterase (Homo sapiens) (UniProt P22303); experiment: Acetylcholinesterase (AChE) small molecule antagonists: enzyme-based qHTS assay (AID 1347397; calls by dose curve; further: nearly all actives have a fitted effect of over 55% in size; further: potency means the concentration at half of the fitted maximal effect); details: Potency: AChE enzyme activity inhibition
# In short: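 Recombinant human AChE, dispensed at 50 mU/mL, was preincubated with Tox21 10K compounds or DMSO vehicle for 30 min at room temperature. DTNB plus acetylthiocholine was then added, and thiocholine was measured colorimetrically after a further 10 min.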
# [7] = biological target: Acetylcholinesterase (Homo sapiens) (UniProt P22303); experiment: Acetylcholinesterase (AChE) small molecule antagonists: fluorescence cell-based qHTS assay (AID 1347398; calls by dose curve; further: nearly all actives have a fitted effect of over 50% in size); details: Potency: AChE activity
# In short: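 Human SH-SY5Y cells were plated overnight at 37 C, exposed to compound for 30 min at 37 C, 5% CO2, then given acetylthiocholine plus Thiolite Green for 40 min at room temperature; thiocholine fluorescence (Ex/Em 490/520 nm) reports endogenous AChE activity.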
# [8] = biological target: Acetylcholinesterase (Homo sapiens) (UniProt P22303); experiment: Acetylcholinesterase (AChE) small molecule antagonists: enzyme-based qHTS assay with human liver microsomes (AID 1347399; calls by dose curve; further: nearly all actives have a fitted effect of over 60% in size); details: Potency: qHTS inhibition
# In short: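 Recombinant human AChE (50 mU/mL in the enzyme mix) and human liver microsomes (0.25 mg/mL final) were preincubated with compound and NADPH (0.25 mg/mL final) for 30 min at 37 C. Acetylthiocholine/DTNB was then added; thiocholine was read colorimetrically after 10 min at room temperature.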
# [9] = biological target: Cytochrome P450 2D6 (Homo sapiens) (UniProt P10635); experiment: Cytochrome P450 Family 2 Subfamily D Member 6 (CYP2D6) small molecule antagonists: luciferase reporter qHTS assay (AID 1671196); further: nearly all actives have a fitted effect of over 50% in size; further: potency means the concentration at half of the fitted maximal effect
# In short: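 Cell-free P450-Glo system: CYP2D6 with proluciferin substrate was pre-incubated with compound for 10 min, then reacted with NADPH regeneration for 1 h at room temperature. Luciferin product was detected after 20 min, and data were reported as relative luminescence units.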
# [10] = biological target: Cytochrome P450 2C19 (Homo sapiens) (UniProt P33261); experiment: Cytochrome P450 Family 2 Subfamily C Member 19 (CYP2C19) small molecule antagonists: luciferase reporter qHTS assay (AID 1671197); further: nearly all actives have a fitted effect of over 65% in size; further: potency means the concentration at half of the fitted maximal effect
# In short: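 P450-Glo CYP2C19 system: enzyme-substrate mix with compound 10 min at room temperature, then NADPH regeneration solution, 1 h at 37C. Proluciferin-to-luciferin conversion detected by luminescence after 20 min with detection reagent; ketoconazole as positive control.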
# [11] = biological target: Cytochrome P450 1A2 (Homo sapiens) (UniProt P05177); experiment: Cytochrome P450 Family 1 Subfamily A Member 2 (CYP1A2) small molecule antagonists: luciferase reporter qHTS assay (AID 1671199); further: nearly all actives have a fitted effect of over 50% in size; further: potency means the concentration at half of the fitted maximal effect
# In short: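 P450-Glo CYP1A2 enzyme–proluciferin substrate mix with compound 10 min at room temperature, then NADPH regeneration 1 h at room temperature. Luciferin detection reagent added, luminescence read after 20 min; furafylline positive control.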
# [12] = biological target: Voltage-gated inwardly rectifying potassium channel KCNH2 (Homo sapiens) (UniProt Q12809); experiment: Human Ether-a-go-go-Related Gene (hERG) channel small molecule antagonists: fluorescence cell-based qHTS assay (AID 1671200);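 further: hERG-expressing U2OS cells given a thallium stimulus after FluxOR II dye loading; series mostly up to about 77 µM; nearly all actives have a fitted effect of over 50% in size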
# In short: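 In this thallium-flux screen, overnight-cultured U2OS cells bearing the channel are dye-loaded in darkness for an hour, rested 10 min at room temperature, and then monitored kinetically at 480/540 nm for two minutes post-stimulus.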
# [13] = Caspase-3/7 induction in CHO-K1 cells by small molecules, qHTS assay (AID 1346980); further: nearly all actives have a fitted effect of over 15% in size
# In short: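 Wild-type cells were seeded at 1,500 per well and settled 5 hr at 37 C, 5% CO2, then exposed to DMSO-dissolved compounds for 17 hr. Caspase-Glo 3/7 reagent was added, and luminescence was read after 30min at room temperature.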
# [14] = biological target: Cytochrome P450 2C9 (Homo sapiens) (UniProt P11712); experiment: Cytochrome P450 Family 2 Subfamily C Member 9 (CYP2C9) small molecule antagonists: luciferase reporter qHTS assay (AID 1671198); further: nearly all actives have a fitted effect of over 50% in size; further: potency means the concentration at half of the fitted maximal effect
# In short: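 CYP2C9 activity was measured with a P450-Glo proluciferin substrate. Enzyme–substrate mix was held with compound for 10 min at room temperature, then NADPH regeneration solution was added for 1 h at 37C. Luciferin product was read as luminescence.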
# [15] = biological target: Cytochrome P450 3A4 (Homo sapiens) (UniProt P08684); experiment: Cytochrome P450 Family 3 Subfamily A Member 4 (CYP3A4) small molecule antagonists: luciferase reporter qHTS assay (AID 1671201); further: nearly all actives have a fitted effect of over 50% in size; further: potency means the concentration at half of the fitted maximal effect
# In short: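 CYP3A4 activity was followed with a P450-Glo proluciferin substrate. Test compounds in DMSO were preincubated 10 min; NADPH regeneration then ran 1 h, and light output was read 20 min after detection reagent.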
# [16] = biological target: Nuclear receptor subfamily 1 group I member 2 (Rattus norvegicus) (UniProt Q9R1A7); experiment: Rat pregnane X receptor (rPXR) activation by small molecules, qHTS assay (AID 1346983); details: rPXR luciferase reporter cells, One-Glo luminescence, 24 h; stronger effect = higher value; further: nearly all actives have a fitted effect of over 20% in size
# In short: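 Cell-based rPXR luciferase reporter assay, 2,000 cells per well, rested 5hr at 37 C before compound addition in DMSO, then 24 hr at 37 C. One-Glo reagent was added and luminescence read after 30 min at room temperature.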
# [17] = biological target: Nuclear receptor subfamily 1 group I member 2 (Homo sapiens) (UniProt O75469); experiment: CYP3A4 induction through human pregnane X receptor (PXR) by small molecules, qHTS assay (AID 1346984); further: nearly all actives have a fitted effect of over 40% in size
# In short: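 DPX-2 HepG2 cells carrying a PXR response element and CYP3A4-promoter luciferase construct, treated with compounds 24 hr at 37C. Then P450-Glo CYP3A4 Luciferin-IPA substrate (3uM final) for 3 hr at 37C, One-Glo added, luminescence read.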
# [18] = biological target: Nuclear receptor subfamily 1 group I member 2 (Homo sapiens) (UniProt O75469); experiment: Human pregnane X receptor (PXR) activation by small molecules, qHTS assay (AID 1346985); further: nearly all actives have a fitted effect of over 40% in size
# In short: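 DPX-2 cells (HepG2 co-transfected with a PXR response element and a CYP3A4-promoter luciferase construct) were seeded at 2,000 per well, rested 5 hr at 37C, then exposed to DMSO-dissolved compounds for 24 hr. Activation was read as luciferase luminescence.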
# Cytochrome P450 2D6 (Homo sapiens), sequence (P10635 whole entry, looked up): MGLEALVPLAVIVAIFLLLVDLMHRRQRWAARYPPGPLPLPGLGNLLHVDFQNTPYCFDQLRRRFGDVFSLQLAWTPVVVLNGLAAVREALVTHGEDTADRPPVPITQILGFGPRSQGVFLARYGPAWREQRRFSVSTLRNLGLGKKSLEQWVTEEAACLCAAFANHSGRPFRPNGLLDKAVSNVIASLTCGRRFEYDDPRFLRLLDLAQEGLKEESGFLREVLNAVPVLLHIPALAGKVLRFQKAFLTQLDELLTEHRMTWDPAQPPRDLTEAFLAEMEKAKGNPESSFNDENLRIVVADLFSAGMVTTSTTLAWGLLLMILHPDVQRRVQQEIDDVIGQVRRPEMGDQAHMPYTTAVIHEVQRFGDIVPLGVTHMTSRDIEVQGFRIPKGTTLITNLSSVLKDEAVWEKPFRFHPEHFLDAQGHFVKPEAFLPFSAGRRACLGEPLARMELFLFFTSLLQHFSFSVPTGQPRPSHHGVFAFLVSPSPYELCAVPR
# Nuclear receptor subfamily 1 group I member 2 (Homo sapiens), sequence (O75469 whole entry, looked up): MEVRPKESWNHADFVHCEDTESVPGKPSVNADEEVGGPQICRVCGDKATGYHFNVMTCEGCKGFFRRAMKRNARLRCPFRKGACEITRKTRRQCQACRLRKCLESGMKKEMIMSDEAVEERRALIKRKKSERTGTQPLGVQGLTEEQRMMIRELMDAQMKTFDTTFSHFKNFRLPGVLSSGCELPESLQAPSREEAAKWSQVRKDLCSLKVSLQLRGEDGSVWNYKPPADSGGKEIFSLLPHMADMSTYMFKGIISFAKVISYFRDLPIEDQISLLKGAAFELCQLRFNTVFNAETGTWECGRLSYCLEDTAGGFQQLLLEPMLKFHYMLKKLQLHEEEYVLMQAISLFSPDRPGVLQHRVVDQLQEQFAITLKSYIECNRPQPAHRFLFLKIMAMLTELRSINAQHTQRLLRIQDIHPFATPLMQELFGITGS
# Voltage-gated inwardly rectifying potassium channel KCNH2 (Homo sapiens), sequence (Q12809 whole entry, looked up): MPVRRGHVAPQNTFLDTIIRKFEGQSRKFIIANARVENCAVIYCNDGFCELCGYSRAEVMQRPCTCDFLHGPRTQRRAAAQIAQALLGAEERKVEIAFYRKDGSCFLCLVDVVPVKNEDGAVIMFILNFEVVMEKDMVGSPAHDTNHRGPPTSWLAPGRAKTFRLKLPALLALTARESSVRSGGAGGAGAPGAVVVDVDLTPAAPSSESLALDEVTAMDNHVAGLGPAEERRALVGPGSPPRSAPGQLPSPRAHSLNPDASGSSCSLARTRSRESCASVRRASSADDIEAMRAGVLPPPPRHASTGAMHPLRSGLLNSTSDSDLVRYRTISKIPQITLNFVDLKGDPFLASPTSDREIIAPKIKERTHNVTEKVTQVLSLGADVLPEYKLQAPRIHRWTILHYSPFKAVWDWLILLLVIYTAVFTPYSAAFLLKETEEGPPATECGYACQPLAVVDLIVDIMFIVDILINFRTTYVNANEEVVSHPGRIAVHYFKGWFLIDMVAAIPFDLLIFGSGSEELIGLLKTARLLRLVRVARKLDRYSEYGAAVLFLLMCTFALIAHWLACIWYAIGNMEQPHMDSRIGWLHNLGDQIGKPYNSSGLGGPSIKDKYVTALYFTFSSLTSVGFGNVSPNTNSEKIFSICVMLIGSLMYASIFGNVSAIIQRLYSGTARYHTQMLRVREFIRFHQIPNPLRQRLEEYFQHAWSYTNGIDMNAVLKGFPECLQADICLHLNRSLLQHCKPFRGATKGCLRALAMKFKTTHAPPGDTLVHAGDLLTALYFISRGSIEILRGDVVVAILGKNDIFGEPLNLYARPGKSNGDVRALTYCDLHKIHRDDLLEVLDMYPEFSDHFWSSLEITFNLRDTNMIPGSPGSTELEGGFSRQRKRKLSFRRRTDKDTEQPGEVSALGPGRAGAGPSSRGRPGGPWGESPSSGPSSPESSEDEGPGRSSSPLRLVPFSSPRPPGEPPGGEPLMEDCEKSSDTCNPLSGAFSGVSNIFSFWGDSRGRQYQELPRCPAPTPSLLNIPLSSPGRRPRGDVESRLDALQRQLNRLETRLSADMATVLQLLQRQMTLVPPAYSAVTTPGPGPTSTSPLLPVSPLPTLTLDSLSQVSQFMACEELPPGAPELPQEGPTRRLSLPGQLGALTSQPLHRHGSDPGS
# Cytochrome P450 1A2 (Homo sapiens), sequence (P05177 whole entry, looked up): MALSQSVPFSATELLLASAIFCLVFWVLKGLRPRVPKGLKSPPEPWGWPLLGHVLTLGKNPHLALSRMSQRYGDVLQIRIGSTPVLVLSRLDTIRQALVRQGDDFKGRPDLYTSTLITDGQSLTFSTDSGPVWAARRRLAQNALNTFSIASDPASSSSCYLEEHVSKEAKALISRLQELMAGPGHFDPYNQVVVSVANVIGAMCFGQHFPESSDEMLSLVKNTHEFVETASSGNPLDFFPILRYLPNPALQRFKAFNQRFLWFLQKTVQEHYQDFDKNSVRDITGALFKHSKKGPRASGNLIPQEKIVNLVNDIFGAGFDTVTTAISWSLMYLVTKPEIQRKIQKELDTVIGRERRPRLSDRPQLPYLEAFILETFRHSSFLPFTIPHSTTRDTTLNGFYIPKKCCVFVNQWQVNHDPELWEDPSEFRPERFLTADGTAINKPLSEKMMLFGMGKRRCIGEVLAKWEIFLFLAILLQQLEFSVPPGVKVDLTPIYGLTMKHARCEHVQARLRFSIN
# Cytochrome P450 2C9 (Homo sapiens), sequence (P11712 whole entry, looked up): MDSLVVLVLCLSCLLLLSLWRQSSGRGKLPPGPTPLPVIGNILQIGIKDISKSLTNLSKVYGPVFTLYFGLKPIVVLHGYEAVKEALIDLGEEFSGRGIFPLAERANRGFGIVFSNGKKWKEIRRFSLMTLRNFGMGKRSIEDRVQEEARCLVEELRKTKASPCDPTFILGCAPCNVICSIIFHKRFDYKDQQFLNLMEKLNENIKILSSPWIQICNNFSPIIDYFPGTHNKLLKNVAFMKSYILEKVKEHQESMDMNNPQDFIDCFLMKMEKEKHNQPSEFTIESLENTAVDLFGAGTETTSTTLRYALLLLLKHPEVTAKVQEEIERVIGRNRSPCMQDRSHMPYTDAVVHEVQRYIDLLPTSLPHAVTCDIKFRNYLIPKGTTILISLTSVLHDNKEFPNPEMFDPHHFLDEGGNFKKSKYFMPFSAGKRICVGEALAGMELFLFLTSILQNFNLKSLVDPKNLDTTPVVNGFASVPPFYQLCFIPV
# Cytochrome P450 3A4 (Homo sapiens), sequence (P08684 whole entry, looked up): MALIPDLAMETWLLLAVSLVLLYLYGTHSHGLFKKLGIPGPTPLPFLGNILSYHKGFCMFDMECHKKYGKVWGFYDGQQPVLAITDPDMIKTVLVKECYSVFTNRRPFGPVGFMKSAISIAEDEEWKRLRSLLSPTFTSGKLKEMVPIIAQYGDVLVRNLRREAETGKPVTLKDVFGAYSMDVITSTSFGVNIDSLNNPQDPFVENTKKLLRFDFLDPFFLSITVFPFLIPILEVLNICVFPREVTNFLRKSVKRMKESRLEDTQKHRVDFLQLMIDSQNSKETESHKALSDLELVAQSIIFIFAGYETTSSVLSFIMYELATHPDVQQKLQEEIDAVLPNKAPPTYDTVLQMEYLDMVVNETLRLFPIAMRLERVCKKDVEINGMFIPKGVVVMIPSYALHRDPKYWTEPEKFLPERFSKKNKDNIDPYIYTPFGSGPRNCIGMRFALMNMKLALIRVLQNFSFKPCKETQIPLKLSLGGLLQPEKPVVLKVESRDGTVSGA
# Acetylcholinesterase (Homo sapiens), sequence (P22303 whole entry, looked up): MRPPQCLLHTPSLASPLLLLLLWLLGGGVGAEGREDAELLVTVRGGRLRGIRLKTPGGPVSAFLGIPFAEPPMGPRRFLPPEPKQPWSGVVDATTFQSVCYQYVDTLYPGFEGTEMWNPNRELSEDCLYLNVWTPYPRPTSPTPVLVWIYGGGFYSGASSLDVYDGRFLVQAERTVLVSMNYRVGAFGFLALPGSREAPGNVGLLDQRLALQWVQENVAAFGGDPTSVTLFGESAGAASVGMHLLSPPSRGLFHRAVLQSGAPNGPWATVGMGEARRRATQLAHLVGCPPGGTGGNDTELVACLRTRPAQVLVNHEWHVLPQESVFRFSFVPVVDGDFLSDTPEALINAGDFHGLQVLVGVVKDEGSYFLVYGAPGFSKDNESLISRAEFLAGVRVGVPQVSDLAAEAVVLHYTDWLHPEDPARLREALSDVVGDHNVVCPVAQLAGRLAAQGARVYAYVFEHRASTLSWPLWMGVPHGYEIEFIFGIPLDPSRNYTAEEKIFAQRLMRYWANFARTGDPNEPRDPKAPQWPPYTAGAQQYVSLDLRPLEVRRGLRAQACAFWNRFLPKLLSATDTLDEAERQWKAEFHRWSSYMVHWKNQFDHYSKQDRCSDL
# Cytochrome P450 2C19 (Homo sapiens), sequence (P33261 whole entry, looked up): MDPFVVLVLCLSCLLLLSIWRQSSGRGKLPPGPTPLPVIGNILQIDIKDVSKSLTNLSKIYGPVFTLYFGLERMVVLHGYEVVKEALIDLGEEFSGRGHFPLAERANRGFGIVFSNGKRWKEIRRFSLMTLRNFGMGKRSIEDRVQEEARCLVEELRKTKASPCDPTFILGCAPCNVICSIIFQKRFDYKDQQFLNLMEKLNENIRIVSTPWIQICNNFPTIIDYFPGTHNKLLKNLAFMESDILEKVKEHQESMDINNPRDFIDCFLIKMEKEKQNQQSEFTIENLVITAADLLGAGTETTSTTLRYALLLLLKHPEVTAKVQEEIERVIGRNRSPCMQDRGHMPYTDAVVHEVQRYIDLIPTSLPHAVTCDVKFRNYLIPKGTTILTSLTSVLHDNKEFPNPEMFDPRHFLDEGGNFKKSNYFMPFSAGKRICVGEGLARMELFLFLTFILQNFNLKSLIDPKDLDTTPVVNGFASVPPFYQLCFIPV
Structure (SMILES),Potency [1],Potency [2],Potency [3],Potency [4],Potency [5],Potency [6],Potency [7],Potency [8],Potency [9],Potency [10],Potency [11],Potency [12],Potency [13],Potency [14],Potency [15],max activation [16],Potency [17],outcome [18]
CSc1nc(NC(C)C)nc(NC(C)C)n1,inactive,inactive,inactive,30.5 µM (active) and 21.7 µM (active),inactive,inactive,inactive,inactive,inactive,39.8 µM (active) and 71 µM (active),17.8 µM (active),inactive,,,,,,
COC(=O)Nc1nc2ccccc2[nH]1,6.11 µM (active) and inactive,,inactive,54.5 µM (active),inactive,inactive,inactive,inactive,inactive,inactive,11.2 µM (active) and 20 µM (active),inactive,inactive,inactive and 71 µM (active),,,,
CN(C)c1nc(=O)n(C2CCCCC2)c(=O)n1C,inactive,inactive,inactive,65 µM (active) and inactive,inactive,inactive,inactive,inactive,inactive,inactive,inactive,inactive,,inactive,,,,
CCOP(=O)(OCC)OCC,inactive,inactive,inactive,inactive,inactive,inactive,inactive,inactive,inactive,49.4 µM (active) and inactive,17.5 µM (active) and inactive,inactive,,35 µM (active) and inactive,inactive,,,
CN(C)P(=O)(N(C)C)N(C)C,inactive,inactive,,inactive,inactive,inactive,inactive,inactive,inactive,inactive,inactive,inactive,,inactive,,,,
O=S(=O)(O)C(F)(F)C(F)(F)C(F)(F)C(F)(F)C(F)(F)C(F)(F)C(F)(F)C(F)(F)F,inactive,,inactive,inactive and 54.5 µM (active),inactive,inactive,inactive,inactive,inactive,42.6 µM (active) and 22.4 µM (active),inactive and 50.2 µM (active),inactive,inactive,537 nM (active) and 502 nM (active) and 423 nM (active),,,,
N#CC(c1ccccc1)c1ccccc1,inactive,inactive,inactive,inactive,inactive,inactive,inactive,inactive,inactive,4.48 µM (active) and 5.03 µM (active),,inactive,,22.4 µM (active) and 35.6 µM (active),inactive,,,
NC(=O)CN1CCCC1=O,inactive,inactive,,,inactive,inactive,inactive,inactive,inactive,inactive,inactive,inactive,,inactive,,-4.89% (inactive),,
N#Cc1c(Cl)c(Cl)c(Cl)c(C#N)c1Cl,inactive,1.07 µM (active) and 1.72 µM (active),23.9 µM (active) and 54.5 µM (active),950 nM (active) and 1.93 µM (active),15.6 µM (active) and 17.8 µM (active),inactive,,inactive,34.9 µM (active) and inactive,17.5 µM (active) and 22.4 µM (active),984 nM (active) and 1 µM (active),inactive,,5.53 µM (active) and 5.64 µM (active),984 nM (active) and 1.26 µM (active),,,
CC(C)(c1ccccc1)c1ccc(O)cc1,60.6 µM (active),,inactive,27.1 µM (active) and 19.3 µM (active),inactive,inactive,inactive,inactive,inactive,inactive,inactive,inactive,inactive,11.2 µM (active) and 12.6 µM (active),,,,
CCCCCCCCCC(CC)c1ccc(S(=O)(=O)O)cc1 (stereo not given),inactive,61.8 µM (active) and inactive and 52.9 µM (active),,,inactive,57 µM (active) and 79.6 µM (active) and 47.4 µM (active),inactive,inactive,inactive and 50.2 µM (active),40.1 µM (active) and inactive and 35.6 µM (active),63.2 µM (active) and inactive and 63.3 µM (active),inactive,,,inactive,-0.486% (inactive),inactive,inactive
C[N+](C)(C)CC(=O)[O-],inactive,inactive,inactive,inactive,inactive,inactive,inactive,inactive,inactive,inactive,inactive,inactive,,inactive,inactive,,,
CN(C)c1ccccc1,inactive,inactive,inactive,inactive,inactive,inactive,inactive,inactive,inactive,29 µM (active) and 41.6 µM (active),,inactive,,inactive,32.5 µM (active) and inactive,,,
CC1=C(C(=O)Nc2ccccc2)SCCO1,inactive,,,34.9 µM (active) and 30.6 µM (active),inactive,inactive,inactive,inactive,,36.2 µM (active) and 22.4 µM (active),12.8 µM (active) and 12.6 µM (active),inactive,inactive,11.2 µM (active),inactive,,,
Cc1cc(Cl)ccc1N=CN(C)C,inactive,inactive,inactive,,,,,,35.6 µM (active),79.6 µM (active) and inactive,22.4 µM (active) and 28.3 µM (active),inactive,,inactive,inactive,,,
